This is a sample that favours compounds with a hit; in the whole collection about 1% have one here.
RECQ1 inh – RECQ1 (human) helicase inhibition; hit rate 0.54% among 240,000; RECQ1 DNA unwinding, red fluorescence kinetic read; Potency, µM (titrated, usually from 57.3 µM), inactives show at the highest dose activity, negative = inhibition, hits mostly inhibitors; P46063;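 also: plate controls were vehicle for no effect and no enzyme for full effect; nearly all actives have a fitted effect of over 30% in size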
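RECQ1T1 50 nM; forked duplex (20 bp + 30-nt ss tails) 200 nM, ATP 2 mM final; pH 8.0, 2 mM MgCl2, 2.5 ug/ml poly(dI-dC); 15 min compound preincubation; discontinuous kinetic read over 2 h at RT.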
L3MBTL1 block – inhibitors of human L3MBTL1; Q9Y468; hit rate 0.66% among 230,000; Potency, µM (titrated, usually from 57.1 µM), without a hit: at the top dose activity, negative = inhibition, actives largely listed as inhibitors; AlphaScreen L3MBTL1–H3K9me1 peptide binding; also: nearly all actives have a fitted effect of over 60% in size
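First, the protein-peptide complex forms for 30 min at room temperature (L3MBTL1 50 nM, biotinylated H3K9me1 peptide 75 nM). Next, compounds are pin-transferred and incubated 30 min. Finally, AlphaScreen beads are added and read after 30 min.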
WRN inhibitor – inhibitors of human WRN helicase; Q14191; WRN helicase unwinding, fluorescent forked duplex, kinetic; Potency, µM (doses to about 114 µM), for the others: top-dose activity change, negative = inhibition, most hits filed as inhibitors; hit rate 0.46% among 360,000; AID 651768; also: nearly all actives have a fitted effect of over 55% in size
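WRN at 20 nM final preincubated with compound 15 min at room temperature; reaction started with 100 nM fluorophore/quencher forked duplex oligonucleotide and 2 mM ATP final. Unwinding followed kinetically by red fluorescence (ex 525, em 598 nm).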
APE1 inh-1 – blocks human APE1 abasic DNA cleavage | Potency, µM (doses to about 65.8 µM), for the others: top-dose activity change, negative = inhibition, most hits filed as inhibitors | recombinant APE1, TAMRA/BHQ-2 abasic DNA cleavage fluorescence | P27695 | hit rate 0.35% among 350,000 | AID 2517;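 also: plate controls were vehicle for no effect and reference inhibitor for full effect; nearly all actives have a fitted effect of over 55% in size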
Target sequence (P27695 whole entry, looked up): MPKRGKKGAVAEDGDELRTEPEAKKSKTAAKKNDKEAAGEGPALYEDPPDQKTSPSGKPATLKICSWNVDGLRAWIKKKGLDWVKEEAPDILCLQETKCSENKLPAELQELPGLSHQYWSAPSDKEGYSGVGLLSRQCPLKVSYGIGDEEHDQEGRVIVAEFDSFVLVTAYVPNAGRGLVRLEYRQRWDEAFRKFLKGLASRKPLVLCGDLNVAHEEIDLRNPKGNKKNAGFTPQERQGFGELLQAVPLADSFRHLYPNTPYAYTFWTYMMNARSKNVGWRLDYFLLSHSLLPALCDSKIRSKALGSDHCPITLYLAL
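Readout is kinetic fluorescence (ex 525, em 598 nm) from cleavage of 50 nM TAMRA/BHQ-2 THF abasic duplex by 0.75 nM APE1, compound added 15 min beforehand at RT.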
FEN1 inhibitor – blocks human flap endonuclease 1; P39748; Recombinant FEN1 flap cleavage, fluorescence, 15 min; Potency, µM (highest dose often 114 µM), inactives show top-dose activity change, negative = inhibition, usual class: inhibitors; hit rate 0.35% among 390,000; AID 588795; also: nearly all actives have a fitted effect of over 65% in size
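Read-out was taken twice, immediately and after 15 min, following addition of 50 nM substrate to 10 nM FEN1 that had sat with test compound for 15 min at room temperature. Curves came from a four-parameter Hill model.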
BLM inh – Bloom syndrome helicase (human) inhibition; Potency, µM (highest dose often 56.1 µM), without a hit: at the top dose activity change, negative = inhibition, hits mostly inhibitors; P54132; recombinant BLM DNA unwinding, fluorescence dequenching; hit rate 0.2% among 350,000; AID 2528;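 also: plate controls were vehicle for no effect and no enzyme for full effect; nearly all actives have a fitted effect of over 35% in size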
APE1 dye cs – counter-screen for APE1 inhibitors: DNA dye displacement; shares compounds with APE1 inh-1; DNA fluorescent dye displacement counterscreen, fluorescence; Potency, µM (titrated, usually from 28.5 µM), for inactives: top-dose activity change, negative = inhibition, hits mostly inhibitors; hit rate 7% among 480; AID 2564;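 also: loss of thiazole orange fluorescence as the dye is displaced from duplex DNA; 0% = ThO with dsDNA and no compound and -100% = ThO without dsDNA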
Endo IV inh – blocks E. coli endonuclease IV DNA cleavage; shares compounds with APE1 inh-1; E. coli Endo IV, fluorogenic AP-site DNA cleavage; Potency, µM (series often up to 27.1 µM), without a hit: at the top dose activity change, negative = inhibition, most hits filed as inhibitors; hit rate 4% among 560; AID 2565;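 also: plate controls were uninhibited enzyme wells for no effect and no enzyme buffer wells for full effect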
APE1 inh-2 – APE1 (human) endonuclease inhibition, confirmation; shares compounds with APE1 inh-1; AID 2572; purified APE1, fluorogenic abasic-site DNA cleavage; hit rate 44% among 750; Potency, µM (titrated, usually from 57.1 µM), for inactives: at the highest dose activity change, negative = inhibition, most hits filed as inhibitors; also: nearly all actives have a fitted effect of over 30% in size
APE1 FP inh – APE1 (human) DNA binding inhibition, fluorescence polarization. shares compounds with APE1 inh-1. APE1 binding to TAMRA-labelled double-stranded DNA, fluorescence polarization displacement. Potency, µM (titrated, usually from 28.5 µM), inactives show top-dose activity, negative = inhibition, usual class: inhibitors. hit rate 7% among 480. AID 2573
Active calls of the source: *; i = inactive; ? = inconclusive; . = no result shown; [ ] = dose if it differs, or a comment. Calls follow the shape of the dose curve; as a rule, active = well fitted curve in the direction sought with a large enough effect; inconclusive = small, poorly fitted or top-dose-only effect, or another doubt; inactive = no such curve, though single readings can be large; an effect the other way counts as inactive or inconclusive. Unless noted, % is scaled to controls: 0 for no effect and ±100 for the full control effect; potency is read from the fitted curve at half-maximal effect.

SMILES	RECQ1 inh	L3MBTL1 block	WRN inhibitor	APE1 inh-1	FEN1 inhibitor	BLM inh	APE1 dye cs	Endo IV inh	APE1 inh-2	APE1 FP inh
CCN1CCCC1Cn1c(-c2ccccc2)nc2c(N3CCOCC3)nc(C)nc21 (stereo not given)	-4%	.	.	-4%	.	3%	.	.	.	.
Brc1ccc([C@H]2CN3CCSC3=N2)cc1	-3%	.	11%	-5%	15%	.	.	-6%[57.1 µM]	-28%	.
COCC(=O)N1C[C@@H](C)[C@@H](OC)CN(C)C(=O)c2ccc(NC(=O)c3cnccn3)cc2OC[C@H]1C	.	.	-2%	.	.	.	.	.	.	.
O=C(N/N=C\c1ccc(Sc2ccccn2)o1)c1cccc(F)c1	-2%	0%	-4%	-3%	13%	-4%	.	.	.	.
COc1cc(/C=C/c2ccc3ccccc3[n+]2C)cc(OC)c1OC	.	.	.	.	-8%	.	.	.	.	.
O=[N+]([O-])c1cccc2c[nH]nc12	28µM*	.	.	6.3µM*	.	-27%	.	-47%[57.1 µM]	13µM*	.
Cc1ccc(CN2C(=O)N/C(=C/c3ccc4c(c3)n(C)c(=O)n4C)C2=O)cc1	-11%	.	.	21%	.	-12%	.	.	.	.
O=C(Nc1c(Cl)cc2c(c1Cl)Cc1cc([N+](=O)[O-])ccc1-2)C(Cl)Cl	.	.	-4%	.	-5%	.	.	.	.	.
CC(=O)/C=C/c1ccc2ccccc2n1	-11%	-1%	-28%	10%	1%	-4%	.	.	.	.
CCOC(=O)C(CCc1ccccc1)NC(C)C(=O)N1CCCC1C(=O)O (stereo not given)	5%	.	.	2.2µM*	.	6%	-9%[57.1 µM]	15%[57.1 µM]	-4%	6%[57.1 µM]
CN=c1scc(-c2ccccc2F)n1/N=C/c1ccc[nH]1	i	.	0%	35µM*	0%	-7%	17%	6%	?	-34%
COc1ccc(-c2cnnc(N/N=C/c3ccc(O)c(O)c3)n2)cc1	16µM*	?	?	20µM*	?	-16%	?	29%	-12%[24.4 µM]	15%
CC1CC=CC2C1C(=O)N(Cc1ccccc1)C2c1ccc(/C=C/c2ccccc2)cc1F (stereo not given)	-5%	.	.	-7%	7%	-10%	.	.	.	.
N[C@H](C(=O)O)[C@H]1C[C@@H]1C(=O)O	-3%	.	.	-6%	.	.	.	-25%[57.1 µM]	2.5µM*	.
CC(=O)NNC(=O)N1Cc2ccccc2Oc2ccc(Cl)cc21	-7%	.	-1%	2%	-21%	-1%	.	-9%[57.1 µM]	-38%	.
